# Most compounds without a hit are left out; they make up all but 14% or so of the library.
# USP10 inh: inhibitors of human USP10 deubiquitinase; Ubiquitin carboxyl-terminal hydrolase 10 (Homo sapiens), Q14694; AID 1645856, 2021; purified USP10, Ub-rhodamine fluorescence, 60 min; inhibition, % at 20 µM; 47,000 tested, 1.1% active
# USP8 inh: inhibitors of human USP8 deubiquitinase. inhibition, % at 20 µM. 47,000 tested, 4.2% active. Ubiquitin carboxyl-terminal hydrolase 8 (Homo sapiens), P40818. purified USP8, Ub-rhodamine cleavage fluorescence, 30 min
# USP17 block: inhibitors of human USP17 deubiquitinase; AID 1645855, 2021; purified USP17, Ub-rhodamine cleavage fluorescence, 3 h; inhibition, % at 50 µM; Ubiquitin carboxyl-terminal hydrolase 17-like protein 5 (Homo sapiens), A8MUK1; 47,000 tested, 6.5% active
# USP28 inh: inhibitors of human USP28 deubiquitinase; inhibition, % at 25 µM; 47,000 tested, 3% active; purified USP28, Ub-rhodamine cleavage fluorescence, 30 min; Ubiquitin carboxyl-terminal hydrolase 28 (Homo sapiens), Q96RU2; AID 1645857, 2021
# USP30 block: inhibitors of human USP30 deubiquitinase; purified USP30, Ub-rhodamine cleavage fluorescence; inhibition, % at 25 µM; 47,000 tested, 5.3% active; AID 1645860, 2021
# Active calls of the source: *; x = not tested or not shown. Rule as the data show it: active = inhibition above about 30%; inactive = the rest.
SMILES,USP10 inh,USP8 inh,USP17 block,USP28 inh,USP30 block
CCCCN(CC)c1ncnc2c1sc1nc(-c3ccco3)c3c(c12)CC(C)(C)OC3,11,59*,53*,12,-34
CCC(C)c1nnc(-c2cnc3onc(C4CC4)c3c2)o1 (configuration not stated),0,-1,0,-7,0
O=C(c1cc(-c2ccc(Cl)cc2)n[nH]1)N1CCN(C(=O)c2ccco2)CC1,3,-4,70*,3,10
COc1ccc(C(=O)Cn2nc(-c3ccco3)c(-c3cc(C)no3)cc2=O)cc1,3,24,47*,25,-5
Cc1ccc(-n2ccn3c(CCC(=O)NCc4ccc(F)cc4)nnc3c2=O)cc1C,10,67*,-1,14,27
CN1C(=O)c2cc(NC(=O)c3ccccc3)ccc2Oc2ccccc21,4,6,13,41*,7
CCOc1ccccc1C1c2[nH]c3ccccc3c2C[C@H]2C(=O)N(CCC3=CCCCC3)CC(=O)N12 (some centres not stated),-3,11,-13,-14,-102
O=S1(=O)CCN(Cc2c(F)cccc2F)c2c(F)nc(N3CCOCC3)c(F)c21,6,93*,67*,1,3
Fc1cccc(Cn2cc(-c3noc(-c4cccnc4)n3)nn2)c1,3,21,63*,-3,-5
COCCN1C(=O)c2ccccc2C(C(=O)Nc2cc(C)ccn2)C1c1cccs1 (configuration not stated),1,16,9,7,33*
O=C(Nc1cccc(-c2nc(-c3ccc(=O)[nH]c3)no2)c1)c1ccco1,-9,63*,2,-24,-197
Cc1nnc2c(NCCCN3CCN(c4ccccc4F)CC3)nc3ccccc3n12,-8,-83,-80,-91,-310
C[C@H]1[C@H]2CC[C@H]3[C@@H]4CC=C5C[C@@H](N(C)C)CC[C@]5(C)[C@H]4C[C@@H](O)[C@]23CN1C,0,-2,13,8,18
CC1CC(=O)Nc2cc(S(=O)(=O)Nc3ccc(F)cc3F)ccc2S1 (configuration not stated),0,-5,6,-3,-14
CCn1cc(Cn2cc(N)cn2)cn1,1,73*,13,-8,-13
CC1(C2CCN(c3cccc(F)c3C#N)CC2)NC(=O)NC1=O (configuration not stated),0,0,11,15,32*
CCn1c(=O)n(CC(=O)N2CCC(C(N)=O)CC2)c(=O)c2ccccc21,1,-3,-1,-7,4
Cn1c(=O)c2nc(-c3ccc(Cl)cc3)nnc2n(C)c1=O,40*,99*,19,16,13
O=C(O)c1cnc(NCc2ccccn2)nc1-c1cccc(Cl)c1,-4,-5,-4,-19,-23
N#Cc1c(N)nc2c(c1N)C(c1ccccc1)CO2 (configuration not stated),3,0,44*,18,58*
CCCCCn1c(Sc2ccc(C)cc2)nc2c1c(=O)[nH]c(=O)n2C,9,15,34*,18,53*
COc1ccc(C(CNC(=O)c2cc(-c3ccc(C)c(C)c3)on2)N2CCOCC2)cc1 (configuration not stated),0,9,21,11,35*
O=C(NCCc1ccccc1)c1cn2cc(Cl)ccc2n1,1,0,-1,4,0
Cc1ccccc1Cn1c(C(=O)O)c(CNCC2CCCO2)c2ccccc21 (configuration not stated),-1,-7,-11,-8,-8
COc1cccc(C(=O)Nc2cc3c4c(c2)CC(=O)N4CCC3)c1,-1,65*,17,33*,-18
SMILES,USP10 inh,USP8 inh,USP17 block,USP28 inh,USP30 block
COc1ccc(C2CC(=O)Nc3n[nH]c(-c4ccccc4)c32)c(OC)c1 (configuration not stated),5,-25,41*,10,44*
CC(C)c1n[nH]c(=O)c2c1nnn2Cc1ccccc1F,5,5,5,21,34*
COc1ccc(CC(=O)NCc2ccc3c(c2)cc(C)n3C)cc1OC,-6,-59,-31,-56,-213
O=C(Nc1ccc(C(F)(F)F)cc1)C1CC(=O)N(c2ccc3c(c2)OCCO3)C1 (configuration not stated),10,25,35*,19,34*
CCOc1ccc(NC(=O)CN(C)S(=O)(=O)c2ccc3c(c2)n(C)c(=O)c(=O)n3C)cc1,4,20,14,13,24
COc1nc(OC)nc(N2CCC(NC(=O)C(Cc3ccccc3F)NC(C)=O)CC2)n1 (configuration not stated),-1,9,14,5,42*

# Screens from PubChem.
